Source: PubChem BioAssay (Tox21)
Results filed as inconclusive are left out. Activity calls are given as the source filed them. Unless noted, calls follow the shape of the dose curve; as a rule, active = well fitted curve in the direction sought with a large enough effect in the repeat runs; inconclusive = weak or mixed curves; inactive = no such curve, though single readings can be large; an effect the other way counts as inactive or inconclusive.

What was measured:
[1] = qHTS assay to identify small molecule agonists of the peroxisome proliferator-activated receptor delta (PPARd) signaling pathway - cell viability counter screen (AID 743211); also: nearly all actives have a fitted effect of over 55% in size; also: potency is read from the fitted curve at half-maximal effect
Method in brief: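 Read-out: CellTiter-Glo luminescence, 30 min RT, measured in the same wells as the beta-lactamase reporter. Cells: GeneBLAzer PPAR delta UAS-bla HEK293H, 3000 cells/well, compound exposure 17 h at 37C.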

[2] = qHTS assay to identify small molecule agonists of the farnesoid-X-receptor (FXR) signaling pathway - cell viability counter screen (AID 743218); also: nearly all actives have a fitted effect of over 45% in size; also: potency is read from the fitted curve at half-maximal effect
Method in brief: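 After 16 h at 37 C with test compounds, FXR-bla HEK 293T cells were given LiveBLAzer B/G substrate for 2 h at RT and then CellTiter-Glo; luminescence was taken after 30 min.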

[3] = qHTS assay to identify small molecule antagonists of the farnesoid-X-receptor (FXR) signaling pathway - cell viability counter screen (AID 743221; active = well fitted cell-killing curve with a large enough effect in the repeat runs, not every such curve was filed as active; also: nearly all actives have a fitted effect of over 50% in size; also: potency is read from the fitted curve at half-maximal effect)
Method in brief: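 HEK 293T FXR-bla cells, 5 h pre-incubation; compound + CDCA 50 uM final, 16 h, 37 C; beta-lactamase FRET read first, then CellTiter-Glo luminescence, 30 min RT.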

[4] = biological target: Vitamin D3 receptor (Homo sapiens) (UniProt P11473); assay: qHTS assay to identify small molecule agonists of the vitamin D receptor (VDR) signaling pathway (AID 743222; calls by dose curve)
Vitamin D3 receptor (Homo sapiens), sequence (P11473 whole entry, looked up): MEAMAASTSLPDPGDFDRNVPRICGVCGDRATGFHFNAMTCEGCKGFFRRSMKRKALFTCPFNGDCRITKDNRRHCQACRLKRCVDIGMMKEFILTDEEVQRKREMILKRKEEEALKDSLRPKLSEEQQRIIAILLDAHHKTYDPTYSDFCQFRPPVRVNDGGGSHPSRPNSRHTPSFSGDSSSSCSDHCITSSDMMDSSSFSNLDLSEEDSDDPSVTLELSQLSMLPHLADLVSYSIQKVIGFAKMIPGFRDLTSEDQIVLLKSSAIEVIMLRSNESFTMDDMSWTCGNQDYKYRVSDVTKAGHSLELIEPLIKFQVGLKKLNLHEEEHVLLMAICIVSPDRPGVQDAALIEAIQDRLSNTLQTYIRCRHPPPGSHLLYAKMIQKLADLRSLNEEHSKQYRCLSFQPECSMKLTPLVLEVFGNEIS
Method in brief: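 VDR-bla cells were seeded, left 4 h, treated with compounds in DMSO for 16 h, incubated 2 h at RT with B/G FRET substrate, and read for fluorescence.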

[5] = qHTS assay to identify small molecule antagonists of the vitamin D receptor (VDR) signaling pathway - cell viability counter screen (AID 743225); also: nearly all actives have a fitted effect of over 50% in size; also: potency is read from the fitted curve at half-maximal effect
Method in brief: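 Viability counter screen run in the same wells as the beta-lactamase reporter assay: HEK 293T VDR-UAS-bla cells, 16 h compound exposure at 37C with 3 nM (final) 1-alpha,25-dihydroxyvitamin D3. CellTiter-Glo luminescence, 30 min, room temperature.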

[6] = qHTS assay to identify small molecule agonists of the NFkB signaling pathway (AID 1159509; active = well fitted curve in the direction sought with a large enough effect in the signal ratio in the repeat runs, not every such curve was filed as active; the % refers to the signal ratio; also: series mostly up to about 61 µM)
Method in brief: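 ME-180 NFkB-bla, 2,000 cells/well, overnight plating; cpd pinned in DMSO, 5 h 37 C; B/G FRET substrate 1.5 h RT; ex 405, em 460/530 nm.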

[7] = qHTS assay to identify small molecule agonists of the NFkB signaling pathway - cell viability counter screen (AID 1159515; calls by dose curve; also: series mostly up to about 61 µM; nearly all actives have a fitted effect of over 55% in size)
Method in brief: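 5 hr compound treatment of NFkB-bla ME-180 cells (2,000/well, seeded overnight beforehand), followed by reporter substrate for 1.5 hr. CellTiter-Glo added afterward; luminescence after 30 min RT.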

[8] = qHTS assay to identify small molecule agonists of the endoplasmic reticulum stress response signaling pathway - cell viability counter screen (AID 1159517; calls by dose curve; also: nearly all actives have a fitted effect of over 50% in size; also: potency is read from the fitted curve at half-maximal effect)
Method in brief: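 ESRE-bla HeLa cells, 1,500 per well, seeded overnight then treated with compounds for 5 hr at 37 C. After the beta-lactamase read, viability in the same wells is measured by CellTiter-Glo luminescence after 30 min at room temperature.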

[9] = qHTS assay to identify small molecule agonists of the AP-1 signaling pathway - cell viability counter screen (AID 1159525; calls by dose curve; also: nearly all actives have a fitted effect of over 55% in size; also: potency is read from the fitted curve at half-maximal effect)
Method in brief: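 AP-1-bla ME-180 cells in Opti-MEM with 0.5% dialyzed FBS, compound exposure 5 h at 37 C in 15-point titration. Viability read in the same wells as ATP content by CellTiter-Glo luminescence, normalised to tetra-n-octylammonium bromide and DMSO controls.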

[10] = biological target: Peroxisome proliferator-activated receptor delta (Homo sapiens) (UniProt Q03181); assay: qHTS assay to identify small molecule agonists of the peroxisome proliferator-activated receptor delta (PPARd) signaling pathway (AID 743212; calls by dose curve; also: potency is read from the fitted curve at half-maximal effect)
Peroxisome proliferator-activated receptor delta (Homo sapiens), sequence (Q03181 whole entry, looked up): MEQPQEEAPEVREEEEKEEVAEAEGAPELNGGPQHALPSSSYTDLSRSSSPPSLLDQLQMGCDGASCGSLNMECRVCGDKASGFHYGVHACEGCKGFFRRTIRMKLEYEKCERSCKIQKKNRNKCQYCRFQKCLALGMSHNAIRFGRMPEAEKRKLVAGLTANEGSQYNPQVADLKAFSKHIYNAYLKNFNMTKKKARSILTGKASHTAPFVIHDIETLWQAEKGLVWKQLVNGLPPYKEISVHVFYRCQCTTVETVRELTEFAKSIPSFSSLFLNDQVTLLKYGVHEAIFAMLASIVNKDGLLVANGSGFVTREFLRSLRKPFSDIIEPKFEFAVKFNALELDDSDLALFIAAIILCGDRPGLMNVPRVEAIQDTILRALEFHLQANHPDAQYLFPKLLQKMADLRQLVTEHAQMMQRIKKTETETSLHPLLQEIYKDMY
Method in brief: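 GeneBLAzer UAS-bla HEK293H cells carrying a PPARδ construct were exposed to compounds at 37 °C. Beta-lactamase activity was read by FRET fluorescence after 2 h at room temperature with LiveBLAzer B/G substrate.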

[11] = biological target: Bile acid receptor (Homo sapiens) (UniProt Q96RI1); assay: qHTS assay to identify small molecule agonists of the farnesoid-X-receptor (FXR) signaling pathway (AID 743220; active = well fitted activation curve with a large enough effect in the signal ratio in the repeat runs, not every such curve was filed as active; the % refers to the signal ratio)
Bile acid receptor (Homo sapiens), sequence (Q96RI1 whole entry, looked up): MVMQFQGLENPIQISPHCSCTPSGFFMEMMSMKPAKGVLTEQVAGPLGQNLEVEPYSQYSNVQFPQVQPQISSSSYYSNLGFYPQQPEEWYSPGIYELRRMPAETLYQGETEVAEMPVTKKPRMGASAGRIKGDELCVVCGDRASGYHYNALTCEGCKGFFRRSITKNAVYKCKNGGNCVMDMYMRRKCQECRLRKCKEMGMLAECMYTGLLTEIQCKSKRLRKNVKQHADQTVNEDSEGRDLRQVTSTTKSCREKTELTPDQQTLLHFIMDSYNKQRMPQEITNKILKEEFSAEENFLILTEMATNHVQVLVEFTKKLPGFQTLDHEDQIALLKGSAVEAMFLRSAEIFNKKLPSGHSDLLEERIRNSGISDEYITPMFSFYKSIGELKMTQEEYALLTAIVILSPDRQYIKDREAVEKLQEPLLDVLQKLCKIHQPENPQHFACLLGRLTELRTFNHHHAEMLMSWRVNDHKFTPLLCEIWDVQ
Method in brief: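 Beta-lactamase reporter under UAS control in GeneBLAzer FXR HEK 293T cells (5000/well) measured with LiveBLAzer FRET substrate after 2 h at room temperature. Compound exposure lasted 16 h at 37C.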

[12] = qHTS assay to identify small molecule agonists of the vitamin D receptor (VDR) signaling pathway - cell viability counter screen (AID 743224); also: nearly all actives have a fitted effect of over 50% in size; also: potency is read from the fitted curve at half-maximal effect
Method in brief: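 Here cell health was gauged by luminescent ATP detection (CellTiter-Glo, 30 min RT) in VDR-bla cells that had been incubated with test compounds for 16 h at 37C and 5% CO2.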

[13] = biological target: Nuclear receptor ROR-gamma (Homo sapiens) (UniProt P51449); assay: qHTS assay to identify small molecule antagonists of the retinoid-related orphan receptor gamma (ROR-gamma) signaling pathway (AID 1159521; also: nearly all actives have a fitted effect of over 50% in size; also: potency is read from the fitted curve at half-maximal effect)
Method in brief: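 Luminescence readout (ONE-Glo, 30 min RT) after 16 h doxycycline induction; loss of signal scored as antagonism. CHO cells with TET-inducible RORγ and RORE-LUC reporter; compounds added 2 h before 1 uM final doxycycline.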

[14] = qHTS assay to identify small molecule agonists of the AP-1 signaling pathway (AID 1159526; calls by dose curve)
[15] = qHTS assay to identify small molecule antagonists of the peroxisome proliferator-activated receptor delta (PPARd) signaling pathway - cell viability counter screen (AID 743213); also: nearly all actives have a fitted effect of over 50% in size; also: potency is read from the fitted curve at half-maximal effect
Method in brief: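 Agonist-stimulated (L165041, 300 nM final) HEK293H PPARd UAS-bla cells are exposed to compounds for 17 h at 37 C, and ATP-based luminescence (CellTiter-Glo) from the same wells reports cytotoxicity.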

[16] = biological target: Peroxisome proliferator-activated receptor delta (Homo sapiens) (UniProt Q03181); assay: qHTS assay to identify small molecule antagonists of the peroxisome proliferator-activated receptor delta (PPARd) signaling pathway (AID 743215; active = well fitted inhibition curve with a large enough effect in the signal ratio in the repeat runs, not every such curve was filed as active; the % refers to the signal ratio; also: potency is read from the fitted curve at half-maximal effect)
Method in brief: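 With L165041 present at 300 nM final, compounds were incubated 17 h at 37 C on PPARd UAS-bla HEK293H cells. A FRET-based beta-lactamase substrate was then applied for 2 h at room temperature and fluorescence intensity recorded.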

[17] = biological target: Bile acid receptor (Homo sapiens) (UniProt Q96RI1); assay: qHTS assay to identify small molecule antagonists of the farnesoid-X-receptor (FXR) signaling pathway (AID 743217; active = well fitted inhibition curve with a large enough effect in the signal ratio in the repeat runs, not every such curve was filed as active; the % refers to the signal ratio; also: potency is read from the fitted curve at half-maximal effect)
Method in brief: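 In this cell-based antagonist screen, inhibition of CDCA-driven (50 uM final) UAS-beta-lactamase expression in HEK 293T cells was measured by FRET fluorescence following 16 h compound exposure at 37 °C.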

[18] = biological target: Vitamin D3 receptor (Homo sapiens) (UniProt P11473); assay: qHTS assay to identify small molecule antagonists of the vitamin D receptor (VDR) signaling pathway (AID 743223; active = well fitted inhibition curve with a large enough effect in the signal ratio in the repeat runs, not every such curve was filed as active; the % refers to the signal ratio; also: potency is read from the fitted curve at half-maximal effect)
Method in brief: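 Beta-lactamase reporter read-out: FRET substrate fluorescence after 2 h at room temperature, following 16 h exposure of VDR-bla cells to test compound plus 3 nM (final) 1alpha,25-dihydroxyvitamin D3 agonist at 37C.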

[19] = qHTS assay to identify small molecule agonists of the endoplasmic reticulum stress response signaling pathway (AID 1159516; active = well fitted activation curve with a large enough effect in the signal ratio in the repeat runs, not every such curve was filed as active; the % refers to the signal ratio)
Method in brief: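 Reporter HeLa cells (ESRE-beta-lactamase) underwent 5 hr compound incubation at 37 C and 5% CO2 in quantitative HTS format. Detection followed 2 hr of FRET substrate loading at room temperature.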

[20] = qHTS assay to identify small molecule antagonists of the retinoid-related orphan receptor gamma (ROR-gamma) signaling pathway - cell viability counter screen (AID 1159520); also: nearly all actives have a fitted effect of over 50% in size; also: potency is read from the fitted curve at half-maximal effect
Method in brief: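 Tet-on ROR gamma CHO cells were given compounds for 2 hr, then doxycycline hyclate at 1 uM final, and incubated 16 hr at 37 C. Viability was measured as ATP content by CellTiter-Glo luminescence.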

Measured: Potency

COc1cc(Nc2c(C#N)cnc3cc(OCCCN4CCN(C)CC4)c(OC)cc23)c(Cl)cc1Cl
inactive: [4] | [6] | [7] | [8] | [9]
active: [1] 26.6 µM | [2] 13.3 µM | [3] 26.6 µM | [5] 19 µM

C/C=C(/C(=C/C)c1ccc(O)cc1)c1ccc(O)cc1
inactive: [10] | [11] | [12] | [5] | [6] | [7] | [8] | [13] | [14]

C=COCC(C)C
not listed: [7]
inactive: all other assays above

NC1[C@H]2CN(c3nc4c(cc3F)c(=O)c(C(=O)O)cn4-c3ccc(F)cc3F)C[C@@H]12 (stereo not given in full)
inactive: [1] | [15] | [3] | [6] | [19] | [8] | [20] | [13] | [9] | [14]
active: [10] 29.8 µM

CC(C)(c1ccccc1)c1ccccc1
not listed: [2] | [4] | [7] | [10] | [11] | [16] | [17]
inactive: all other assays above

OCCN1CCN(CCCN2c3ccccc3Sc3ccc(Cl)cc32)CC1
active: [1] 29.8 µM | [2] 26.6 µM | [3] 26.6 µM | [5] 23.9 µM
inactive: [10] | [11] | [12] | [6] | [7]

CCCCCC[C@@H](O)C/C=C\CCCCCCCC(=O)OCC(O)CO (stereo not given in full)
active: [10] 49 µM
not listed: [7] | [11] | [14] | [16] | [17] | [18]
inactive: all other assays above

O=C(/C=C/c1ccc(O)c(O)c1)O[C@@H]1C[C@@](OC(=O)/C=C/c2ccc(O)c(O)c2)(C(=O)O)C[C@@H](O)[C@@H]1O
not listed: [7] | [10] | [11] | [17]
inactive: all other assays above

O=C(O)C[C@H](NC(=O)OCc1ccccc1)C(=O)O
not listed: [2] | [7] | [11] | [17]
inactive: all other assays above

Nc1nnc(-c2ccc([N+](=O)[O-])o2)o1
active: [13] 6.86 µM
not listed: [2] | [7] | [11] | [14] | [16] | [17]
inactive: all other assays above

COc1cc(C(=O)NC2CCN(C)CC2)ccc1Nc1ncc2c(n1)N(C1CCCC1)CC(F)(F)C(=O)N2C
inactive: [10] | [4] | [6] | [19] | [14]
active: [1] 11.3 µM | [15] 7.11 µM | [16] 14.2 µM | [17] 22.5 µM | [2] 17.9 µM | [18] 6.34 µM | [12] 15.9 µM | [5] 7.11 µM | [8] 50.4 µM | [20] 22.3 µM | [13] 15.8 µM | [9] 6.34 µM

CC(=O)Nc1ccc(C)cc1C
not listed: [7] | [16]
inactive: all other assays above

NC(=O)c1ccncc1
not listed: [2] | [7] | [11] | [17] | [18]
inactive: all other assays above

CO/N=C(/C(=O)N[C@@H]1C(=O)N2C(C(=O)O)=C(COC(N)=O)CS[C@H]12)c1ccco1
not listed: [2] | [7] | [11] | [14] | [17]
inactive: all other assays above

O=c1[nH]ncc2ccccc12
not listed: [4] | [7] | [11] | [16] | [17]
inactive: all other assays above

C=C/C(C)=C/C/C=C(\C)CCC=C(C)C
not listed: [1] | [2] | [4] | [7] | [11]
inactive: all other assays above
